Tau ThT inhib: blocks human tau fibril formation measured by thioflavin T | AID 1460 | recombinant tau K18 P301L, heparin-induced fibrillization, ThT fluorescence | 2.1% of 270,000 active | P10636 | Potency, µM (titrated, usually from 57.4 µM), usual class: inhibitors; also: nearly all actives have a fitted effect of over 55% in size
Target sequence (P10636 561-689 P618L limits assumed): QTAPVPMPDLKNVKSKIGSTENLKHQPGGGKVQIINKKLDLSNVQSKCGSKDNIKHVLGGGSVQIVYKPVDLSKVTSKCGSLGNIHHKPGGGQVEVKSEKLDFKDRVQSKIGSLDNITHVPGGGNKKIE
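Using a mix of unlabeled (15 uM) and Alexa 594-labeled (0.24 uM) tau K18 P301L, heparin-triggered fibrillization over 6 hr at 37 C was scored by ThT fluorescence.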
Tau FP inhib: inhibitors of human tau fibril formation; Potency, µM (titrated, usually from 57.7 µM), actives largely listed as inhibitors; AID 1468; K18 P301L tau heparin fibrillization, Alexa594 FP, 6 h; P10636; 0.39% of 280,000 active; also: nearly all actives have a fitted effect of over 55% in size
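Compound effects on tau fibrillization are measured by Alexa 594 fluorescence polarization (ex 555, em 632 nm). K18 P301L tau is used at 15 uM with 0.24 uM labeled tracer, and 20 uM heparin induces aggregation over 6 hr at 37 C.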
TRb SRC2 PPI: disrupts binding of human TR beta to SRC2 | 0.065% of 280,000 active | Potency, µM (series often up to 106 µM), hits mostly inhibitors | TRbeta-SRC2 peptide binding, fluorescence polarization; receptor liganded with 1 µM T3; also: nearly all actives have a fitted effect of over 50% in size
Target sequence (P10828 whole entry, looked up): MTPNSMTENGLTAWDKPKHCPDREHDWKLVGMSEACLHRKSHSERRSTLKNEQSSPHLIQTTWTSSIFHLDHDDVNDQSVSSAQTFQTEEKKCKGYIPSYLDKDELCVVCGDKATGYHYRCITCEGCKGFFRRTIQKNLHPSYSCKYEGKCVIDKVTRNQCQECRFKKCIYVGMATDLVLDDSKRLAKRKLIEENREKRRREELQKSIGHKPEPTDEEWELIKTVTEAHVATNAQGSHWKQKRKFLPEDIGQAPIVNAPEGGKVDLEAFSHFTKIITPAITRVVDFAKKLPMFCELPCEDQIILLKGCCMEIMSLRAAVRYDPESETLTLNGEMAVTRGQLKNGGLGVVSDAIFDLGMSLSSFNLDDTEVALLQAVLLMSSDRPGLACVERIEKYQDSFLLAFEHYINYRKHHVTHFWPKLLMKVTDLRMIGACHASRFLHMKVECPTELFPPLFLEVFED
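Compounds were added to 0.6 uM TRb ligand-binding domain and 20 nM Texas Red-labeled SRC2 peptide in Tris buffer containing 1 uM T3, incubated 5 hr at ambient temperature, then read by fluorescence polarization.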
TR SRC2 fluor cs: counter-screen for TRb-SRC2 inhibitors: fluorescence interference. TRb/SRC2 Texas Red total fluorescence interference. AID 1479. Potency, µM (highest dose often 106 µM). 0.29% of 280,000 active; active = well fitted curve in either direction with a large enough effect; inconclusive = small, poorly fitted or top-dose-only effect
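Human TRb ligand-binding domain at 0.6 uM with 20 nM Texas Red SRC2 peptide in Tris buffer containing 1 uM T3 and 5% DMSO, incubated with compound 5 h at ambient temperature. Total fluorescence (555/632 nm) calculated as parallel + 2 × perpendicular.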
Tau fluor cs: counter-screen for tau fibril formation inhibitors | tau K18 P301L Alexa594 fluorescence, heparin fibrillization | Potency, µM (doses to about 57.7 µM) | 0.93% of 280,000 active | AID 1463; also: nearly all actives have a fitted effect of over 55% in size
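Human tau K18 P301L (15 uM unlabeled, 0.24 uM Alexa 594-labeled) in 100 mM sodium acetate pH 7 with 20 uM heparin, 6 hr at 37 C. ThT 30 uM added, 1 hr ambient; Alexa 594 FP and total fluorescence read at 555/632 nm.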
GoLoco inh red: inhibitors of human Gai1-RGS12 GoLoco interaction (red fluorophore); Potency, µM (top dose mostly 61.6 µM), usual class: inhibitors; 0.44% of 230,000 active; Gai1:RGS12 GoLoco peptide FP, rhodamine, 10 min; P63096; active = well fitted inhibition curve with a large enough effect, not every such curve was filed as active; inactive = no such curve, though single readings can be large or run the other way; also: nearly all actives have a fitted effect of over 30% in size
A number is an active result; – = inactive; ? = inconclusive; · = no result shown; ! = a repeat was not active; [ ] = another dose, or the depositor's remark. Most compounds without a hit are left out; they make up all but 3.1% or so of the library. Unless noted, calls follow the shape of the dose curve; as a rule, active = well fitted curve in the direction sought with a large enough effect; inconclusive = small, poorly fitted or top-dose-only effect, or another doubt; inactive = no such curve, though single readings can be large; an effect the other way counts as inactive or inconclusive.

SMILES	Tau ThT inhib	Tau FP inhib	TRb SRC2 PPI	TR SRC2 fluor cs	Tau fluor cs	GoLoco inh red
CN(Cc1nc(-c2ccc(Cl)cc2)no1)S(=O)(=O)c1ccccc1	–	–	–	–	–	·
Cc1cccc(N2CCc3c2nc2ccc(Br)cc2c3N)c1	28µM	?	–	–	16µM[quencher]	–
CC(C)OCCCNC(=O)CCCn1c(SCC(=O)c2ccc(Br)cc2)nc2c(sc3ccccc32)c1=O	–	–	–	–	–	·
O=C1c2ccccc2C(=O)C1c1ccnc2ccccc12	1.8µM	–	–	–	–	–
O=C(Nc1ccccc1C(F)(F)F)N1CC=C(c2c[nH]c3ccccc23)CC1	?	–	–	–	17.8µM[quencher]	·
Cc1cc2ccccc2c(=O)n1CC(=O)N1CCN(c2cccc(Cl)c2)CC1	–	–	–	–	–	–
Cc1ccc(/C=C\c2nccc3c2[nH]c2ccccc23)cc1	?	–	–	–	11µM[quencher]	–
O=C(CCNC(=O)c1ccco1)Nc1ccccc1N1CCOCC1	–	–	–	–	–	–
COc1ccc(Nc2nnc(SC(C(=O)Nc3ccc(OC)c(Cl)c3)c3ccccc3)s2)cc1 (centres undefined)	–	–	–	–	7.1µM[quencher]	–
CCOC(=O)N1CCN(c2ncnc3c2[nH]c2ccc(F)cc23)CC1	?	–	–	–	–	–
COc1ccc(-c2[nH]n(-c3ccc([N+](=O)[O-])cc3)c(=O)c2C=NCc2ccc(F)cc2)cc1	?	–	–	–	–	–
COc1ccccc1OCCn1cc(/C=N/NC(N)=S)c2ccccc21	?	?	–	–	?	–
Cc1ccccc1-c1ccnc2[nH]n(-c3ccccc3)c(=O)c12	?	–	–	–	–	·
COC(CNC(=O)c1ccc2c3c(onc13)-c1ccccc1C2=O)OC	16µM	?	–	–	16µM[quencher]	10µM
O=C(NN=C1CCN(Cc2ccccc2)CC1)c1cc2ccccc2cc1O	12.6µM	–	–	?	?	–
Cc1ccc(/C=C2/C(=O)c3ccc(C(=O)O)cc3C2=O)o1	5.62µM	?	–	–	–	–
Cc1cccc(N2CCN(C(=O)Cn3c(=O)c4cccn4c4ccc(F)cc43)CC2)c1C	–	–	–	–	–	·
Fc1ccc2[nH]c3c(N4CCN(c5ccccc5)CC4)ncnc3c2c1	?	–	–	–	25.1µM[quencher]	–
COc1ccccc1-c1cc(C(=O)Nc2ccc(F)cc2F)no1	–	–	–	–	–	–
CC(=O)N1CCc2nc3sc(C(=O)Nc4ccc(Cl)cc4F)c(N)c3c(C(F)(F)F)c2C1	?	–	–	–	–	·
Cc1ccc(NC(=S)NNC(=O)c2ccc(N3CCOCC3)c([N+](=O)[O-])c2)cc1Cl	11µM	?	–	–	?	–
CCc1ncc(/C=C2\C(=O)Nc3ccccc32)[nH]1	13µM	–	–	–	–	–
COC(=O)N=Nc1c(O)n(Cc2ccccc2)c2ccccc12	?	–	–	–	–	–
CCCCCCC(=O)N(O)C1CC(=O)N(c2ccc(Br)cc2)C1=O (centres undefined)	?	–	–	–	–	–
COc1ccccc1N1CCN(C(=O)c2cnc(N3CCOCC3)c3ccccc23)CC1	–	–	–	–	–	·
SMILES	Tau ThT inhib	Tau FP inhib	TRb SRC2 PPI	TR SRC2 fluor cs	Tau fluor cs	GoLoco inh red
CN(C)c1nc(C(=O)NN)nc(N(C)C)n1	–	–	–	–	–	–
CC/C(C)=N\Nc1nc(-c2cc3cc(OC)ccc3oc2=O)cs1	22µM	?	–	–	18µM[quencher]	–
CC(=O)N1CCN(c2ccc(NC(=O)c3ccc(C(C)(C)C)cc3)cc2)CC1	3.55µM	–	–	–	?	–
C/C(=N\NC(=O)c1cccc(N/N=C(\C)c2cc(O)ccc2O)c1)c1cc(O)ccc1O	28.2µM	?	–	–	?	–
COc1ccc2[nH]c(=O)c(CNc3ccccc3C)cc2c1	?	–	–	–	–	–
CCOC(=O)CSc1nc(C)c(C(C)=O)cc1C(N)=O	–	–	–	–	–	–
COc1cc(O)c(C(=O)/C=C/c2ccccc2)c(OC)c1	?	–	–	–	–	25µM!
COc1ccccc1N(O)C1CC(=O)N(c2ccc(Br)cc2)C1=O (centres undefined)	14µM	?	–	–	?	–
CCc1cccc(C)c1NC(=O)CSc1nc2ccc(N3C(=O)c4ccccc4C3=O)cc2s1	–	–	–	–	–	–
CC1CCC(C(C)C)C(OCC[N+](C)(C)C)C1 (centres undefined)	–	–	–	–	–	4µM
Cc1ccc(S(=O)(=O)N(C(=O)c2ccncc2)c2ccc(OC(=O)c3ccncc3)c3ccccc23)c(C)c1	14µM	?	–	–	?	–
Cc1ccc(CNC(=O)Cn2nc(C)n3cccc3c2=O)cc1	–	?	–	–	–	·
Cc1ccc2[nH]c3c(c2c1)CCc1cn[nH]c1-3	13µM	?	–	–	25µM[quencher]	–
NN1C(=O)/C(=C\c2ccco2)SC1=S	31.6µM	?	–	–	?	–
NC(CCC(=O)N[C@@H](CS)C(=O)NCC(=O)O)C(=O)O (some centres undefined)	32µM	?	–	–	–	–
Cc1nc(NC(=S)Nc2ccccc2)sc1C	?	–	–	–	?	–
CCOC(=O)c1c(C)[nH]c(N=Nc2cccc(C)c2)c1C	10µM	–	–	–	?	–
O=C1C(Cl)=C(Nc2ccc(S(=O)(=O)Nc3ccccn3)cc2)C(=O)c2ccccc21	·	·	·	·	·	–[14.2 µM]
O=C(NCc1ccccc1)c1sc(=S)n2c1[nH]c(=O)c1ccccc12	14.1µM	–	–	–	?	–
CN1CCc2nc(SCC(=O)Nc3cccc(F)c3)c(C#N)c(-c3cccs3)c2C1	14µM	–	–	–	16µM[quencher]	–
Cc1ccnc(NC(c2cc(C)ccc2O)c2ccc3cccnc3c2O)c1 (centres undefined)	15.8µM	–	–	–	?	·
COC(=O)c1sc(NC(=O)c2ccc(Cn3cc(Cl)cn3)o2)c(C#N)c1C	25µM	?	–	–	?	–
O=C(O)c1cc([N+](=O)[O-])ccc1Nc1ccccc1	?	–	–	–	–	–
CC1=NN(Cc2ccccc2)C(=O)/C1=C\c1ccc(N(C)C)cc1	20µM	–	–	–	–	–
O=C(CCCCCNC(=O)c1ccccc1)N=Nc1c(O)[nH]c2c(Br)cc(Br)cc12	6.3µM	–	–	–	?	–

Assay outcomes as filed in PubChem.
